Among all 69,000 compounds or so, about 8,600 (12%) showed an effect of 50% or more. The sample as a whole holds a higher share of strong results than the screen did.
System: Plasmodium berghei
Experiment: Screen against P. berghei liver stage (PbLuc), transformed with Luciferase, at 10uM
Type: functional, HepG2
Conditions: tested at 10 uM

In order of rising INHIBITION:
1. CCn1ncnc1C(C)Nc1cc(C2CCNCC2)nc(C)n1 (stereo not given)  -63.5%
2. CCN1CCN(S(=O)(=O)N2CCc3ccccc3C2)[C@H]2CS(=O)(=O)C[C@H]21  -40.4%
3. CS(=O)(=O)NCCCNC(=O)NCc1ccccc1  -40.2%
4. Cc1ccc(Cn2ccc(NS(C)(=O)=O)n2)cc1  -36.5%
5. Cn1cc([C@@H]2CN(S(=O)(=O)c3cccnc3)C[C@H]2N)c2ccncc21  -30.435%
6. COCCN1C(=O)[C@@H]2CC[C@H]1CN(Cc1nnc(-c3ccccc3)o1)C2  -24.5%
7. CN(Cc1cc(C(C)(C)C)n[nH]1)C(=O)c1ccccc1C1CCNC1 (stereo not given)  -23.2%
8. Cc1cc(CN(C)C(=O)CN2CC3(CCNCC3)OC2=O)no1  -20.7%
9. COc1cccc(-c2cnc(CNC(C)(C)c3nc(C)cs3)o2)c1  -16%
10. CS(=O)(=O)CCNC(=O)N1CC2(CCCC2)c2ccccc21  -8.91%
11. Cc1ncsc1CCN(C)C(=O)CN1CC2(CCNCC2)OC1=O  -5.52%
12. CCC(O)CN1CCN(C(=O)c2ccn(-c3ccccc3)n2)CC1 (stereo not given)  2.3%
13. Cc1ccn(CCNC(=O)C2CCN(S(=O)(=O)c3ccc(F)cc3)C2)n1 (stereo not given)  3.91%
14. CN(C)c1cc2c(nn1)CCN(C(=O)C1CCCc3ccccc31)C2 (stereo not given)  5.03%
15. COc1ccc2[nH]cc(C(=O)N3C[C@@H](O)[C@H](N4CCCC4)C3)c2c1  11.8%
16. CNC(=O)[C@@H](C)NC(=O)c1cc(-c2ccc(F)cc2)c(C)s1  12.4%
17. CCCn1nc2c(cc1=O)CN(Cc1nc(C)c(C)o1)CC2  14.1%
18. COCc1cc(CNC(=O)c2cccc3c2OCC3)n[nH]1  14.6%
19. CN(CC1(C)COC1)C(=O)c1cc(-c2ccn(C)n2)nc2ccccc12  18.2545%
20. Cc1noc(C)c1-c1cc(C2CCNCC2)ccn1  20.8%
21. CC(C(=O)Nc1nccs1)N(C)Cc1cccc(C#N)c1 (stereo not given)  22.6%
22. CC(C)c1ccc(CC(=O)N2CCCC3(CN(C)C(=O)O3)C2)cc1 (stereo not given)  24.3%
23. O=C(NCCc1c[nH]cn1)c1ccccc1C1CCNC1 (stereo not given)  24.4%
24. Cc1noc(C)c1-c1ccnc(C2CCN(C3CCOCC3)CC2)c1  24.4%
25. O=S1(=O)C[C@@H]2[C@H](C1)N(Cc1cc(Cl)cc(Cl)c1)CCN2CC1CC1  25.4%
26. CN(Cc1ncnn1C1Cc2ccccc2C1)C1CCS(=O)(=O)C1 (stereo not given)  25.4%
27. Cc1cc(C)n(CCCN(C)C(=O)CN2CC3(CCNCC3)OC2=O)n1  25.8%
28. CC(C)C(=O)N1CCC(c2nc3c([nH]2)CCCNC3=O)CC1  25.9%
29. O=C(NCc1cccnc1)c1nc2c(s1)CCCN2C(=O)C1CC1  27.6%
30. COc1ccccc1CN1CC(O)CN(S(=O)(=O)C(C)C)CC1=O (stereo not given)  28.3%
31. NC1CCN(C(=O)c2c(F)cccc2Br)CC1  28.7%
32. COc1ccc(Br)cc1SCCS(C)(=O)=O  29%
33. CCc1oc(C(=O)NC(C)Cc2cnccn2)cc1CN1CCCC1 (stereo not given)  30%
34. CC(=O)N1CC(=O)N(c2cnn(C)c2)CC12CCN(CC1CC1)C2 (stereo not given)  30.1%
35. O=S1(=O)C[C@@H]2[C@H](C1)N(Cc1cc(Cl)cc(Cl)c1)CCN2CCO  30.7%
36. O=C(NCc1ccc2c(c1)OCO2)c1ccccc1C1CCNC1 (stereo not given)  31%
37. Cc1cc(C)n(CC2CCCN2C(=O)CCc2nccs2)n1 (stereo not given)  31.1%
38. Cc1cc(C(=O)N2CC[C@@H]3CN(c4ncccn4)CCO[C@@H]3C2)c(C)o1  33.5%
39. O=S1(=O)C[C@@H]2[C@H](C1)N(Cc1cc(F)cc(F)c1)CCN2CCO  33.7%
40. COc1ccc2c(c1)CCN2Cc1nc2c(cnn2C)c(=O)[nH]1  33.8%
41. O=C(NCCc1cccnc1)c1nc2c(s1)CCCN2C(=O)C1CC1  35.8%
42. Cc1ccc(CN2CCN(Cc3ccncc3)[C@@H]3CS(=O)(=O)C[C@@H]32)cc1  36.7%
43. CCCN1CCN(Cc2cccc(OCC(N)=O)c2)[C@H]2CS(=O)(=O)C[C@H]21  36.8%
44. COc1ccccc1S(=O)(=O)N1CCN(C)[C@@H]2CS(=O)(=O)C[C@@H]21  39.6%
45. CCCN1CCN(Cc2cccc(OC(C)C)c2)[C@H]2CS(=O)(=O)C[C@H]21  40.1%
46. CCCn1cc(C(=O)NC(C)c2c(C)nn(CC)c2C)c(C)n1 (stereo not given)  43%
47. CN1CCN(Cc2cscn2)CC(C(=O)N(C)C)C1 (stereo not given)  43.8%
48. CCc1cc(CN(C)C(=O)CN2CC3(CCNCC3)OC2=O)on1  44.2%
49. CC(C)Cc1cc(CNC(=O)c2cccc3c2NCCC3)no1  44.3%
50. CSc1cccc(NC(C)C(=O)Nc2nccs2)c1 (stereo not given)  44.4%
51. Cc1cc(C)nc(CN(C)C(=O)c2ccccc2C2CCNC2)c1 (stereo not given)  47.2%
52. CS(=O)(=O)Nc1ccn(Cc2ccc(Br)cc2)n1  49.9%
53. CCCN1CCN(Cc2cc(Cl)cc(Cl)c2)[C@H]2CS(=O)(=O)C[C@H]21  50.5%
54. CN(Cc1cc(C2CC2)[nH]n1)C(=O)c1ccccc1C1CCNC1 (stereo not given)  51.3%
55. Cc1nnsc1CN(C)C(=O)CN1CC2(CCNCC2)OC1=O  51.8%
56. O=C(NCCc1cccc(F)c1)c1nc2c(s1)CCCN2C(=O)C1CC1  52.1%
57. CC(C)Cc1cc(CNC(=O)c2cccc3c2OCC3)no1  52.6%
58. CCCN1CCN(Cc2cccc(OC)c2)[C@H]2CS(=O)(=O)C[C@H]21  53.2%
59. CS(=O)(=O)Nc1ccn(Cc2ccc(Cl)cc2)n1  58.2%
60. O=S1(=O)C[C@@H]2[C@H](C1)N(Cc1cc(F)cc(Cl)c1)CCN2CCO  58.5%
61. Cc1cc(CN(C)C(=O)CN2CC3(CCNCC3)OC2=O)n(C)n1  64.8%
62. CCCN1CCN(S(=O)(=O)c2ccccc2OC)[C@H]2CS(=O)(=O)C[C@H]21  65.7%
63. Cc1noc(C)c1-c1ccnc(C2CCNCC2)c1  67.7%
64. CC(C)Cc1cc(CNC(=O)c2ccccc2C2CCNC2)no1 (stereo not given)  68.4%
65. Cc1cccc(NC(C)C(=O)Nc2nccs2)c1 (stereo not given)  79.8%
